High-throughput results (PubChem)
KCNQ2 enhance – potentiators of rat KCNQ2 potassium channel; CHO-K1 KCNQ2, FluxOR thallium flux fluorescence; hits give high values; B-score at 10 µM; 310,000 tested, 0.54% active; AID 2239, 2010;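 active = fluorescence ratio B-score at least 3 SD of library B-scores, with initial fluorescence B-score within 3 of them, cut at about 5.3 in these data; same plate scores as AID 2156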;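 note: B-score of peak minus minimum over baseline fluorescence ratio after K+ and Tl+ stimulus; positive B-score means potentiation of KCNQ2 with more thallium influx and brighter signal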
Target sequence (O88943 whole entry, looked up): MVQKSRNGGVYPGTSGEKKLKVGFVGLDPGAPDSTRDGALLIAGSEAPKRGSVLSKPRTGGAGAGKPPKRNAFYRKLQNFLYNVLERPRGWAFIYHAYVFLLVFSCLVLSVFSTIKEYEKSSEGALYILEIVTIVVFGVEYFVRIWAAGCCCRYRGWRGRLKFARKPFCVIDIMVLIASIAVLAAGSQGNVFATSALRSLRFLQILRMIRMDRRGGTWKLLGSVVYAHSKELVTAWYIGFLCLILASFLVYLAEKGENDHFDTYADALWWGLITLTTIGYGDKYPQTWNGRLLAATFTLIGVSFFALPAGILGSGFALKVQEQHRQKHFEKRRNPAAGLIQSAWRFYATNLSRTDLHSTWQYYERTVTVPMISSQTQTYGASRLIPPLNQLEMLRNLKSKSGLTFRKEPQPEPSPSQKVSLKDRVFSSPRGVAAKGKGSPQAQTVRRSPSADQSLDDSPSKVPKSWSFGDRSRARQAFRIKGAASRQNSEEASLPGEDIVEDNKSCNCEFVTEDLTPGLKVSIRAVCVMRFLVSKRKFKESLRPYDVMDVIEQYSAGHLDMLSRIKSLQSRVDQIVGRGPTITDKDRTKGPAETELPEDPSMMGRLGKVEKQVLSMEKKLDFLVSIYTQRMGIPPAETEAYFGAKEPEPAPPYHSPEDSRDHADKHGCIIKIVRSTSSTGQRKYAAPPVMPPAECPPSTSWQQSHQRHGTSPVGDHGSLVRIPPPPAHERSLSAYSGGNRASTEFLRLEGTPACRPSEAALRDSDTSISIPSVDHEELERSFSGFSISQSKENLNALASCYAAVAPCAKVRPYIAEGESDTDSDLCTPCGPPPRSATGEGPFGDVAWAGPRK
KCNQ2 inh – rat KCNQ2 potassium channel inhibitors, primary screen, cell-based, CHO-K1, FluxOR thallium flux, B-score | Potassium voltage-gated channel subfamily KQT member 2 (Rattus norvegicus), O88943 | 20 min; hits give low values | B-score at 10 µM | 310,000 tested, 1.1% active;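 active = fluorescence ratio B-score at most minus 3 library SDs, with starting brightness B-score within 2 library SDs, cut at about -5.5 in these data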
KCNQ2 block conf – rat KCNQ2 potassium channel inhibitors, confirmation, cell-based, thallium flux | shares compounds with KCNQ2 inh | activity change, negative = inhibition, % at 10 µM | 1,000 tested, 57% active | KCNQ2-expressing cells, inhibition; hits give low values
KCNQ1 spec – human KCNQ1 channel inhibition, counter-screen for KCNQ2 inhibitor project, cell-based, FluxOR thallium flux; activity change, negative = inhibition, % at 10 µM; AID 493026, 2011; 1,000 tested, 15% active; shares compounds with KCNQ2 inh; KCNQ1-expressing cells, FluxOR thallium flux fluorescence; hits give low values;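 active = activity change at least 3 SD of negative controls below their mean in both duplicate wells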;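 note: CHO cells stably transfected with KCNQ1 and depolarized by potassium stimulus; peak minus minimum fluorescence over baseline after thallium addition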
CHO Tl ctr – thallium flux change in parental CHO cells, counter-screen for KCNQ2 inhibitor project | shares compounds with KCNQ2 inh | hits give low values | activity change, % at 10 µM | 1,000 tested, 14% active
KCNQ2 patch conf – rat KCNQ2 channel inhibitors, confirmation, cell-based, automated patch clamp, single concentration | shares compounds with KCNQ2 inh | KCNQ2-expressing cells, automated patch clamp current | calls only at 10 µM | 550 tested, 49% active | AID 588531, 2011
Large screens that a line does not name were inactive (follow-up assays come after a bar, where shown). Hits are enriched below; roughly 1.6% of the tested compounds scored in any of these assays. Unless noted, the rule behind the calls is not given here.

O=C(CSc1ccccc1)Nc1nnc(C2CC2)s1	none (no result: KCNQ2 enhance)
c1ccc(-c2ncc(-c3ccn[nH]3)s2)cc1	none (no result: KCNQ2 enhance)
Cc1ccc(-c2cc(C(=O)Nc3cc(C)on3)c3ccccc3n2)cc1	none (no result: KCNQ2 enhance)
COc1ccc(C(=O)CCN2CCN(c3ccccc3F)CC2)cc1	none (no result: KCNQ2 enhance)
CCN(Cc1ccccc1)C(c1cccs1)c1nnnn1C1CCCCC1 (stereo not given)	KCNQ2 inh -10.3 | KCNQ2 block conf -33.5% | KCNQ1 spec inactive | CHO Tl ctr inactive | KCNQ2 patch conf inactive
Cc1oc(-c2cccc(Cl)c2)nc1CN1CCC(C(=O)NC2CC2)CC1	none
CCN=C(NCC)SC1CC(=O)N(c2ccc(OC)cc2)C1=O (stereo not given)	none (no result: KCNQ2 enhance)
COc1ccc(CCN(CC(=O)NCc2ccc(F)cc2)C(=O)c2snc(C(N)=O)c2N)cc1OC	none
CCN(CC(=O)Nc1ccccc1C(F)(F)F)C(=O)c1cc(-c2ccccc2)nn1-c1ccccc1	KCNQ2 inh -9.3 | KCNQ2 block conf inactive | KCNQ1 spec inactive | CHO Tl ctr inactive
CCN(CC)CC(=O)Nc1sc(C)c(C)c1C(=O)c1ccc(C)cc1	KCNQ2 inh -6.6 | KCNQ2 block conf inactive | KCNQ1 spec inactive | CHO Tl ctr inactive
CCCCn1c(N)c(N(CCOC)C(=O)C(C)N2C(=O)c3ccccc3C2=O)c(=O)[nH]c1=O (stereo not given)	none
O=C1N/C(=N/O)S/C1=C/c1cccc([N+](=O)[O-])c1	none
CCCCCc1cc(=O)[nH]c(=S)[nH]1	none
CC(C)(C)c1ccc(-c2nnc(SCCC#N)n2C2CCCC2)cc1	KCNQ2 inh -8.48 | KCNQ2 block conf -28.0% | KCNQ1 spec inactive | CHO Tl ctr inactive | KCNQ2 patch conf inactive
O=C(NCCN1CCOCC1)c1cnn2c(-c3ccccc3)cc(-c3ccccc3)nc12	none (no result: KCNQ2 enhance)
CC(C)(C)c1ccc(CN(Cc2ccco2)Cc2nnnn2C2CCCC2)cc1	KCNQ2 inh -12.4 | KCNQ2 block conf -24.0% | KCNQ1 spec inactive | CHO Tl ctr inactive | KCNQ2 patch conf inactive
O=C(Cc1ccccc1[N+](=O)[O-])Nc1ccc(S(=O)(=O)N2CCCC2)cc1	none (no result: KCNQ2 enhance)
Cc1cccc(NC(=O)c2ccc(COc3cccc4ccccc34)o2)n1	KCNQ2 inh -8.8 | KCNQ2 block conf -38% | KCNQ1 spec -34% | CHO Tl ctr -28% | KCNQ2 patch conf inactive
CC1(C)CC2CC(C)(CN2C(=S)Nc2ccccc2)C1 (stereo not given)	none (no result: KCNQ2 enhance)
C/C(=N/Nc1ccccc1[N+](=O)[O-])c1ccc(C)c([N+](=O)[O-])c1	none
Cc1ccc(CNC(=O)NCc2ccccc2)cc1	none
CCOc1ccc(-c2nc(C#N)c(N3CCOCC3)o2)cc1	none
O=C1c2oc3ccc(Cl)cc3c(=O)c2C(c2cccc(Br)c2)N1CCO (stereo not given)	KCNQ2 inh -11 | KCNQ2 block conf inactive | KCNQ1 spec inactive | CHO Tl ctr inactive
O=C(NCCCN1CCN(c2ccc(F)cc2)CC1)NC12CC3CC(CC(C3)C1)C2	KCNQ2 inh -8.16 | KCNQ2 block conf inactive | KCNQ1 spec inactive | CHO Tl ctr inactive
COc1cccc(N2C(=O)Nc3ccc(Br)cc3C2(O)C(=O)NCCN(C)C)c1 (stereo not given)	none (no result: KCNQ2 enhance)
CCOc1ccc(-c2cnc(NCc3cccc4ccccc34)n2CCOC)cc1	KCNQ2 inh -9.7 | KCNQ2 block conf inactive | KCNQ1 spec inactive | CHO Tl ctr inactive
CC(C)c1ccc2nc(SCC(=O)NCC3CCCO3)c(C#N)cc2c1 (stereo not given)	none
Cc1occc1C(=O)Nc1ccc2c(c1)OCCO2	none
COc1ccc(CCN(C)C(=O)c2cc(-c3ccccc3)nc3ccc(C)cc23)cc1OC	KCNQ2 inh -7.11 | KCNQ2 block conf -34.5% | KCNQ1 spec -33.5% | CHO Tl ctr -26.5% | KCNQ2 patch conf active
Cc1cccn2c(=O)c3cc(C(=O)NC4CCCC4)c(=N)n(CCCN4CCOCC4)c3nc12	none
Cc1cccc(N2CCN(C(=O)C34CC5CC(CC(C5)C3)C4)CC2)c1C	KCNQ2 inh -7.3 | KCNQ2 block conf -20% | KCNQ1 spec inactive | CHO Tl ctr inactive | KCNQ2 patch conf inactive
CN1/C(=C\C(=O)c2cccnc2)C(C)(C)c2ccccc21	none (no result: KCNQ2 enhance)
CN(CCO)c1cc(N2CCN(C(=O)c3ccco3)CC2)c2nonc2c1[N+](=O)[O-]	none
COc1cc(C(=O)Nc2ccccc2N2CCCCC2)cc(OC)c1OC	KCNQ2 inh -7.39 | KCNQ2 block conf -39.0% | KCNQ1 spec -28.5% | CHO Tl ctr inactive | KCNQ2 patch conf active
Cc1ccc2c(CN3CCCCC3C)cc(=O)oc2c1 (stereo not given)	none
O=[N+]([O-])c1cccc(OCCN2CCC(Cc3ccccc3)CC2)c1	KCNQ2 inh -8.2 | KCNQ2 block conf inactive | KCNQ1 spec inactive | CHO Tl ctr inactive
COc1ccccc1CNC(=O)CN1C(=O)C(C)N(c2ccc(C)cc2)C1=O (stereo not given)	KCNQ2 inh -7.53 | KCNQ2 block conf inactive | KCNQ1 spec inactive | CHO Tl ctr inactive
Cc1cc(F)ccc1NC(=O)CCCN(C)S(=O)(=O)c1ccc(F)cc1	none
O=C(Nc1cccc(C(F)(F)F)c1)Nc1ccon1	none
CCN1CCSc2ccc(C(=O)NCc3ccccc3C)cc21	none (no result: KCNQ2 enhance)
O=C(COc1ccc(Br)cc1)N1CCOCC1	none (no result: KCNQ2 enhance)
COC(=O)COc1c(Cl)cc(Cl)c2ccc(C)nc12	none (no result: KCNQ2 enhance)
COc1ccc(-n2c3c(cc(C#N)c2=O)C(=O)CCC3)cc1	none (no result: KCNQ2 enhance)
COc1cccc(CNC(=O)CSc2nnc3c(n2)[nH]c2ccccc23)c1	none
CCOC(=O)C1=NN(c2ccccc2)C2=NC(C)=C(C(=O)OC)C(c3cccs3)N12 (stereo not given)	none (no result: KCNQ2 enhance)
CCC(=O)N(CCc1ccc(S(N)(=O)=O)cc1)C1CC(=O)N(c2ccc(OC)cc2)C1=O (stereo not given)	none
COCCC(=O)N1CCC(Oc2ccc(C(=O)N3CCCCC3COC)cc2)CC1 (stereo not given)	none (no result: KCNQ2 enhance)
O=C(/C=C/c1cccs1)N1CCC2(CC1)Oc1ccc(Cl)cc1C(=O)C21CC(c2ccccc2)=NO1 (stereo not given)	none (no result: KCNQ2 enhance)
COc1cc(C2CC(=O)Nc3ccccc3S2)cc(OC)c1OC (stereo not given)	KCNQ2 inh -8.5 | KCNQ2 block conf inactive | KCNQ1 spec inactive | CHO Tl ctr inactive
CC(=O)Nc1ccc(Nc2nc3ccccc3n3cnnc23)cc1	none
CCOC(=O)N1CCc2c(sc3c2c(=O)n(Cc2ccccc2)c(=O)n3Cc2cccc(C)c2)C1	KCNQ2 inh -8.59 | KCNQ2 block conf -43.5% | KCNQ1 spec -30.0% | CHO Tl ctr -28.0% | KCNQ2 patch conf inactive
Cc1ccc2nc(Cl)c(CN(Cc3cccs3)C(=O)C3CC3)cc2c1	none (no result: KCNQ2 enhance)
COc1ccc(NC(=O)c2ccc(Br)o2)cc1	none
Clc1ccc(-c2csc(N3CCC(c4ccccc4)C3)n2)cc1 (stereo not given)	none (no result: KCNQ2 enhance)
Cc1ccc2nc(C)c(C(=O)NN=C3CCN(C)CC3)n2c1	none
Cn1c(Cc2cccs2)nnc1SCC(=O)N1CCCc2ccccc21	none (no result: KCNQ2 enhance)
